The text below walks through data of PubChem BioAssay (NCI).

About 83,000 compounds went through this panel and 20% of them were active in at least one assay; those are over-represented in the sample as a whole.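 Values shown are percent growth following 48 h exposure of cells in 96-well plates to a single concentration of compound; below 10 was considered active.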 Unmarked numbers belong to inactive results. Active and inactive are the calls of the source.

For one assay, the system named is NCI-H23 lung. The experiment in a line: NCI-60 one-dose screen, 48 h (100 = growth as untreated, 0 = no growth, -100 = all killed). The note with it: 10 µM unless noted.
As for `COc1ccc(-c2cc(NC(=O)Nc3ccc4ncsc4c3)no2)cc1`, the growth is 100%.

Turning to `O=[N+]([O-])c1ccccc1/C=N\NC(=S)N/N=C/c1ccccc1[N+](=O)[O-]`, the growth is 70.1%.

On to `O=C1c2cc3c(cc2-c2c1c1ccc(F)cc1c(=O)n2C[C@H](O)[C@H](O)[C@H](O)CO)OCO3`, for which the growth is -49.4% (active).

Take `Cc1ccc2c(C(C[N+](=O)[O-])c3ccccc3F)c(-c3ccccc3)[nH]c2c1` (stereo unspecified): the growth was 56.9%.

For `COc1ccc(CCNc2nc(SC)nc(-c3cccc([N+](=O)[O-])c3)c2C#N)cc1OC`, the growth is 92.7%.

With `O=C(CCN1C(=O)/C(=C/c2ccc(Cl)cc2)SC1=S)NCCCN1CCOCC1`, the growth is 101%.

`Cc1nn(-c2cc(=O)[nH]c3ccc(Cl)cc23)c(N)c1C#N`: the growth is 93.8%.

`COC[C@H](C)n1c(C2CCOCC2)nc2cnc3cc(-c4c(C)noc4C)c(OC)cc3c21`: the growth was 70.4%.

As to `COc1cc(C(=O)Oc2ccccc2OC(=O)c2cc(OC)c(OC)c(OC)c2)cc(OC)c1OC`, the growth is 86.8%.

For `COc1ccc(/C=C\c2cc(OC)c(OC)c(OC)c2)cc1OCC(=O)Nc1ccc2nc(C)sc2c1`, the growth was 37.6%.

On to `COc1cc2c(cc1O)CC[C@@H]1[C@@H]2CC[C@]2(C)[C@@H](OCCCN(C)C)CC[C@@H]12`, for which the growth was -30% (active).

With `CC(=O)Oc1ccc(Cl)cc1CN(C(C)=O)C1CCCCC1`, the growth is 116%.

Regarding `O=C(/C=C/c1cccc([N+](=O)[O-])c1)c1ccc(O)c(CN2CCN(c3cc4c(cc3F)c(=O)c(C(=O)O)cn4C3CC3)CC2)c1`, the growth is 37.3%.

Consider `O=C1c2cc3c(cc2-c2c1c1ccc(Cl)cc1c(=O)n2CCCN1CCOCC1)OCO3`, for which the growth is 47.9%.

With `COc1ccc(-n2nc(C)c3c(Oc4ccc(NC(=O)Nc5c(Cl)cccc5Cl)cc4)ncnc32)cc1`, the growth is 98.3%.

With `CCOc1cc2c(cc1OCC)C(c1cc(OC)c(O)cc1Cl)NCC2` (stereo unspecified), the growth was 96.7%.

With `COC(=O)c1ccc(NC(=O)c2ccc(-c3cccc([N+](=O)[O-])c3)o2)cc1`, the growth is 87.3%.

Turning to `COc1ccc(-c2cc(-c3ccc(Nc4ccnc5cc(Cl)ccc45)cc3)nc(N3CCOCC3)n2)cc1`, the growth was 68%.

Consider `O=C(COc1cccc(/C=C2\CSc3ccccc3C2=O)c1)Nc1nccs1`, for which the growth is 19.7%.

`N#C/C(=C\c1ccc(-c2ccc(Cl)c(Cl)c2)o1)c1nc(-c2ccco2)cs1`: the growth is 86.6%.

For the compound `CN(C)c1ccc(N=Nc2ccc(Br)cn2)c(O)c1`, the growth is 19.3%.

`C#CCOc1ccc2ncnc(Nc3cccc(CNC(=O)CCl)c3)c2c1`: the growth is 44.5% [8.25 µM].

Turning to `Cn1cc(-c2nonc2-c2c[nH]c3ccccc23)c2cccnc21`, the growth was 54.4%.

`O=CNc1ccc2c(c1)Cc1cccc(NC=O)c1-2`: the growth is 95.6%.

Consider `Cn1c(O)c(N=NC(=O)c2cc(-c3ccccc3)on2)c2ccccc21`, for which the growth was 88.5%.

For `CC1=C/C(=C(\c2ccc(N(C)C)cc2)c2ccc([N+](C)(C)C)cc2)C=CC1=[N+](C)C`, the growth was 80.4%.

On to `COc1cc2c(cc1-c1c(C)noc1C)ncc1nc(C3CCCC3)n([C@H](C)COC(F)F)c12`, for which the growth is 53.7%.

For `Clc1ccc2c(NCCNc3nc(N4CCCCC4)nc4ccccc34)ccnc2c1`, the growth was 54.3%.

As to `COc1ccc2[nH]cc(-c3noc(C(=O)c4cn(C)c5ccc(F)cc45)n3)c2c1`, the growth is 90.2%.

On to `O=c1cc(CSc2nnc(-c3ccc(F)cc3)o2)c2ccc3ccccc3c2o1`, for which the growth was 84.3%.

For `O=C1Nc2ccc(Br)cc2C12Oc1ccccc1C1CC(c3ccc(F)cc3)=NN12` (stereo unspecified), the growth was 89%.

For the compound `FC(F)(F)c1ccc(-c2cn3nc(-c4c[nH]c5ccc(Br)cc45)sc3n2)cc1`, the growth was 85.8%.

On to `COc1cc(/C=C/c2cc(/C=C/c3ccc(O)c(OC)c3)n(-c3c(Cl)cccc3Cl)c(=O)n2)ccc1O`, for which the growth was 29%.

With `C=CCSSc1ncnc2c1ncn2C1OC(CO)C(O)C1O` (stereo unspecified), the growth was 39.7%.

Consider `O=Nc1c(O)c(Cl)cc2ccccc12`, for which the growth was 92.3%.

As for `Cc1cc2nc3[nH]c4ccccc4c3nc2cc1C`, the growth was 99.6%.

Turning to `COc1cc(-c2nn(C)nc2-c2cc3ccccc3s2)cc(OC)c1OC`, the growth is 30.4%.

`CC(=O)OCCC/C(=C/c1cc2ccccc2c2ccccc12)[N+](=O)[O-]`: the growth is -76.5% (active).

For another assay, the system named is NCI-H226 lung. The assay is described as above. Conditions: 10 µM unless noted.
With `COc1ccc(-c2cc(NC(=O)Nc3ccc4ncsc4c3)no2)cc1`, the growth is 101%.

With `O=[N+]([O-])c1ccccc1/C=N\NC(=S)N/N=C/c1ccccc1[N+](=O)[O-]`, the growth is 83.1%.

In the case of `O=C1c2cc3c(cc2-c2c1c1ccc(F)cc1c(=O)n2C[C@H](O)[C@H](O)[C@H](O)CO)OCO3`, the growth was -34.7% (active).

For `Cc1ccc2c(C(C[N+](=O)[O-])c3ccccc3F)c(-c3ccccc3)[nH]c2c1` (stereo unspecified), the growth is 58.6%.

As to `COc1ccc(CCNc2nc(SC)nc(-c3cccc([N+](=O)[O-])c3)c2C#N)cc1OC`, the growth was 49.2%.

Turning to `O=C(CCN1C(=O)/C(=C/c2ccc(Cl)cc2)SC1=S)NCCCN1CCOCC1`, the growth was 98.2%.

Turning to `Cc1nn(-c2cc(=O)[nH]c3ccc(Cl)cc23)c(N)c1C#N`, the growth was 81.3%.

As for `COC[C@H](C)n1c(C2CCOCC2)nc2cnc3cc(-c4c(C)noc4C)c(OC)cc3c21`, the growth was 67%.

As for `COc1cc(C(=O)Oc2ccccc2OC(=O)c2cc(OC)c(OC)c(OC)c2)cc(OC)c1OC`, the growth is 107%.

For `COc1ccc(/C=C\c2cc(OC)c(OC)c(OC)c2)cc1OCC(=O)Nc1ccc2nc(C)sc2c1`, the growth is 24.8%.

Take `COc1cc2c(cc1O)CC[C@@H]1[C@@H]2CC[C@]2(C)[C@@H](OCCCN(C)C)CC[C@@H]12`: the growth is 9.47% (active).

For the compound `CC(=O)Oc1ccc(Cl)cc1CN(C(C)=O)C1CCCCC1`, the growth was 96.3%.

As to `O=C(/C=C/c1cccc([N+](=O)[O-])c1)c1ccc(O)c(CN2CCN(c3cc4c(cc3F)c(=O)c(C(=O)O)cn4C3CC3)CC2)c1`, the growth is 60.8%.

In the case of `O=C1c2cc3c(cc2-c2c1c1ccc(Cl)cc1c(=O)n2CCCN1CCOCC1)OCO3`, the growth was 24.9%.

As to `COc1ccc(-n2nc(C)c3c(Oc4ccc(NC(=O)Nc5c(Cl)cccc5Cl)cc4)ncnc32)cc1`, the growth was 107%.

For the compound `CCOc1cc2c(cc1OCC)C(c1cc(OC)c(O)cc1Cl)NCC2` (stereo unspecified), the growth was 100%.

On to `COC(=O)c1ccc(NC(=O)c2ccc(-c3cccc([N+](=O)[O-])c3)o2)cc1`, for which the growth was 73.9%.

For the compound `COc1ccc(-c2cc(-c3ccc(Nc4ccnc5cc(Cl)ccc45)cc3)nc(N3CCOCC3)n2)cc1`, the growth is 69.4%.

`O=C(COc1cccc(/C=C2\CSc3ccccc3C2=O)c1)Nc1nccs1`: the growth was 104%.

As to `N#C/C(=C\c1ccc(-c2ccc(Cl)c(Cl)c2)o1)c1nc(-c2ccco2)cs1`, the growth was 81.5%.

For the compound `CN(C)c1ccc(N=Nc2ccc(Br)cn2)c(O)c1`, the growth is 7.29% (active).

In the case of `C#CCOc1ccc2ncnc(Nc3cccc(CNC(=O)CCl)c3)c2c1`, the growth is 27.7% [8.25 µM].

Turning to `Cn1cc(-c2nonc2-c2c[nH]c3ccccc23)c2cccnc21`, the growth is 30.2%.

Turning to `O=CNc1ccc2c(c1)Cc1cccc(NC=O)c1-2`, the growth is 83.6%.

Take `Cn1c(O)c(N=NC(=O)c2cc(-c3ccccc3)on2)c2ccccc21`: the growth was 88.4%.

As to `CC1=C/C(=C(\c2ccc(N(C)C)cc2)c2ccc([N+](C)(C)C)cc2)C=CC1=[N+](C)C`, the growth is 88.4%.

In the case of `COc1cc2c(cc1-c1c(C)noc1C)ncc1nc(C3CCCC3)n([C@H](C)COC(F)F)c12`, the growth is 48.1%.

Turning to `Clc1ccc2c(NCCNc3nc(N4CCCCC4)nc4ccccc34)ccnc2c1`, the growth is -8.68% (active).

For the compound `COc1ccc2[nH]cc(-c3noc(C(=O)c4cn(C)c5ccc(F)cc45)n3)c2c1`, the growth was 83.5%.

Consider `O=c1cc(CSc2nnc(-c3ccc(F)cc3)o2)c2ccc3ccccc3c2o1`, for which the growth was 81.1%.

For the compound `O=C1Nc2ccc(Br)cc2C12Oc1ccccc1C1CC(c3ccc(F)cc3)=NN12` (stereo unspecified), the growth is 83.1%.

Consider `FC(F)(F)c1ccc(-c2cn3nc(-c4c[nH]c5ccc(Br)cc45)sc3n2)cc1`, for which the growth was 79.1%.

Take `COc1cc(/C=C/c2cc(/C=C/c3ccc(O)c(OC)c3)n(-c3c(Cl)cccc3Cl)c(=O)n2)ccc1O`: the growth was 48.8%.

With `C=CCSSc1ncnc2c1ncn2C1OC(CO)C(O)C1O` (stereo unspecified), the growth is 65%.

For `O=Nc1c(O)c(Cl)cc2ccccc12`, the growth is 78.9%.

For `Cc1cc2nc3[nH]c4ccccc4c3nc2cc1C`, the growth is 96.1%.

As for `COc1cc(-c2nn(C)nc2-c2cc3ccccc3s2)cc(OC)c1OC`, the growth was 55.5%.

On to `CC(=O)OCCC/C(=C/c1cc2ccccc2c2ccccc12)[N+](=O)[O-]`, for which the growth was -51.6% (active).
